The panel holds about 79,000 compounds, 15% with a hit somewhere; the sample as a whole holds those more often. A number with no mark means an inactive call. Activity calls are given as the source filed them. Rule as the data show it: active = growth inhibition above about 70%; inactive = the rest.
Experiments:
[1] = NCI Yeast Anticancer Drug Screen. Data for the rad50 strain (AID 155);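 also: 0% = growth of vehicle-only cultures of the same strain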; details: S. cerevisiae rad50 strain growth inhibition, stronger effect = higher value
In short: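 A DNA repair-deficient yeast mutant serves as the test organism; compound-induced growth inhibition is calculated against vehicle-treated cells.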

[2] = NCI Yeast Anticancer Drug Screen. Data for the mec2-1 strain (AID 157); details: S. cerevisiae mec2-1 strain, stronger effect = higher value
In short: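 Readout is yeast growth inhibition, normalised to vehicle-treated controls, in the mec2-1 strain exposed to compound.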

[3] = NCI Yeast Anticancer Drug Screen. Data for the sgs1 mgt1 strain (AID 161);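 also: 0% = growth of cultures given vehicle only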; details: S. cerevisiae sgs1 mgt1 strain, stronger effect = higher value
In short: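 This yeast growth screen uses a strain with defined DNA-repair lesions; compound-treated growth is compared with vehicle-treated growth.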

[4] = NCI Yeast Anticancer Drug Screen. Data for the cln2 rad14 strain (AID 165);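 also: 0% = growth equal to vehicle treated cultures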; details: S. cerevisiae cln2 rad14 strain, stronger effect = higher value
In short: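 Relative to vehicle controls, growth inhibition of compound-treated cln2 rad14 yeast was recorded.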

[5] = NCI Yeast Anticancer Drug Screen. Data for the bub3 strain (AID 167); details: S. cerevisiae bub3 mutant strain, stronger effect = higher value
In short: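 Inhibition values come from growth of compound-treated mutant yeast normalised to vehicle-treated controls.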

[6] = NCI Yeast Anticancer Drug Screen. Data for the mlh1 rad18 strain (AID 175); details: S. cerevisiae mlh1 rad18 strain growth inhibition, stronger effect = higher value
In short: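 Test agents were incubated with a yeast strain of defined genotype (DNA damage repair defect). Inhibition of growth was derived by comparison with vehicle-exposed cultures.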

[7] = at 5.0 µM (retest, dose inferred, filed as 0.5)
[8] = at 50.0 µM (retest, dose inferred, filed as 5.0)

SMILES	growth inhibition [1, 7]	growth inhibition [1, 8]	growth inhibition ([1]; at 50.0 µM)	growth inhibition [2, 7]	growth inhibition [2, 8]	growth inhibition ([2]; at 50.0 µM)	growth inhibition [3, 7]	growth inhibition [3, 8]	growth inhibition ([3]; at 50.0 µM)	growth inhibition [4, 7]	growth inhibition [4, 8]	growth inhibition ([4]; at 50.0 µM)	growth inhibition [5, 7]	growth inhibition [5, 8]	growth inhibition ([5]; at 50.0 µM)	growth inhibition [6, 7]	growth inhibition [6, 8]	growth inhibition ([6]; at 50.0 µM)
NC(=O)/C=C/c1ccc([As]=O)cc1 (stereo unspecified)	1%	25%	97.8% (active)	1%	22%	98.7% (active)	0%	34%	99.3% (active)	9%	3%	96.5% (active)	4%	37%	98.7% (active)	5%	39%	99% (active)
CN(C)c1ccc(C(c2c(O)c3ccccc3oc2=O)c2c(O)c3ccccc3oc2=O)cc1	0%	40%	59.2%	-8%	26%	65.6%	4%	42%	60%	-5%	13%	18.5%	-3%	16%	34.3%	-3%	13%	51%
C[CH2][Sn]([CH2]C(=O)OC)([CH2]C(=O)OC)[c]1ccccc1	97% (active)	97% (active)	83.7% (active)	98% (active)	98% (active)	89.2% (active)	98% (active)	98% (active)	87.8% (active)	86% (active)	97% (active)	84.7% (active)	98% (active)	98% (active)	86% (active)	97% (active)	97% (active)	90.8% (active)
[Cl-].[Cl-].[Cl-].[O-]c1cccc2cccnc12.[O-]c1cccc2cccnc12.[O]=[Mo]	96% (active)	96% (active)	87.5% (active)	73% (active)	73% (active)	91.4% (active)	72% (active)	72% (active)	89.2% (active)	96% (active)	96% (active)	88.6% (active)	64%	64%	90.4% (active)	72% (active)	72% (active)	87.7% (active)
Cc1ccc(S(=O)(=O)/N=[Se](\C)c2ccccc2)cc1 (stereo unspecified)	16%	94% (active)	93.7% (active)	11%	95% (active)	68.5%	18%	83% (active)	90.7% (active)	-1%	56%	60.9%	2%	83% (active)	80% (active)	13%	91% (active)	87.4% (active)
CC(C)CCC1(CCSC(=O)S)C(=O)NC(=O)NC1=O	-4%	77% (active)	85.3% (active)	0%	62%	8.3%	4%	67%	25.8%	-4%	21%	-37.2%	-4%	65%	19.8%	-8%	70% (active)	30.8%
CCC[CH2][Sn]([CH2]CCC)([N]=C=S)[N]=C=S	85% (active)	97% (active)	97.9% (active)	92% (active)	98% (active)	98% (active)	92% (active)	98% (active)	98% (active)	87% (active)	97% (active)	97.3% (active)	94% (active)	97% (active)	98.4% (active)	93% (active)	98% (active)	98.1% (active)
O=C1C=C(N2CC2)C(=O)C(N2CC2)=C1N1CC1	97% (active)	98% (active)	99.2% (active)	98% (active)	99% (active)	99.2% (active)	97% (active)	98% (active)	98.8% (active)	99% (active)	98% (active)	99% (active)	97% (active)	97% (active)	99.2% (active)	98% (active)	98% (active)	99% (active)
COc1ccc([As]=[As]c2ccc(OC)cc2)cc1 (stereo unspecified)	-23%	97% (active)	99.3% (active)	5%	97% (active)	99.3% (active)	-18%	99% (active)	99.2% (active)	-25%	94% (active)	99.2% (active)	-12%	98% (active)	99.2% (active)	-9%	99% (active)	99.1% (active)
CCOc1c(Br)cc(N=Cc2ccc(N(CCCl)CCCl)c(OC)c2)cc1Br	6%	80% (active)	85.2% (active)	-5%	79% (active)	45.8%	-86%	69%	76.2% (active)	-3%	49%	44.4%	-11%	-16%	-15.8%	73% (active)	95% (active)	86.8% (active)
C1=C[N-]c2c3c(ccc2=C1)=CC=C[N-]3.C1=C[N-]c2c3c(ccc2=C1)=CC=C[N-]3.F[P-](F)(F)(F)(F)F.[Cu+2]	56%	98% (active)	99.3% (active)	52%	99% (active)	99.5% (active)	47%	99% (active)	99.5% (active)	51%	98% (active)	98.8% (active)	48%	99% (active)	99.2% (active)	53%	99% (active)	99.1% (active)
Cc1ccc(NC(=O)CBr)cc1	92% (active)	99% (active)	99.1% (active)	97% (active)	100% (active)	99.2% (active)	97% (active)	97% (active)	99.2% (active)	97% (active)	99% (active)	98.8% (active)	95% (active)	99% (active)	99% (active)	94% (active)	98% (active)	99% (active)
